Glioma ERSR ind: ER stress response induction in glioma | U87-MG GRP78 promoter luciferase reporter, 16 h | Potency, µM, for inactives: at the top dose activation, actives largely listed as activators | 0.02% of 420,000 active; active = well fitted activation curve with a large enough effect; also: potency is read from the fitted curve at half-maximal effect; series mostly up to about 76 µM; % of control where 0% means no effect; nearly all actives have a fitted effect of over 35% in size
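Stably transfected U87-MG glioma cells carrying a GRP78-based luciferase sensor; 16 h compound incubation. Luminescence end-point read 10 min after Bright-Glo addition at room temperature.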
TRHR agonist: TRH receptor (human) agonism; P34981; activation, % at 2 µM; AID 493084; 0.18% of 360,000 active; TRHR cells, calcium flux fluo-8, FDSS agonist mode; also: 0% is about no effect
Target sequence (P34981 whole entry, looked up): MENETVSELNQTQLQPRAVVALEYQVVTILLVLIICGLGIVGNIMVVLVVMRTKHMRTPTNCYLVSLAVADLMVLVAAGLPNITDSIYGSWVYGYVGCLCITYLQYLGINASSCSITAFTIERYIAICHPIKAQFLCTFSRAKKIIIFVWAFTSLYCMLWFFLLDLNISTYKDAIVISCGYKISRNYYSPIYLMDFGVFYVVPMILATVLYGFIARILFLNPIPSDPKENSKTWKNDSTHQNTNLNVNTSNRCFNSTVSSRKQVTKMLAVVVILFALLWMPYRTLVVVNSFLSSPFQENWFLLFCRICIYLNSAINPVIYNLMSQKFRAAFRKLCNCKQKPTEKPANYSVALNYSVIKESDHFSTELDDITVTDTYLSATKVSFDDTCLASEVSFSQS
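TRHR-expressing cells, plated overnight in medium with 10% serum, were loaded with fluo-8 calcium dye at room temperature. After a 10 s baseline, library compound was pin-added and calcium release was recorded kinetically (ex 480/em 530) as agonist response.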
D1 ag: activates the human D1 dopamine receptor; HEK293 T-REx D1 cells, calcium flux, agonist mode; 1% of 360,000 active; activation, % at 2 µM; also: 0% is about no effect
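Tetracycline-induced HEK293 TREx D1 cells, force-coupled to calcium signalling, were dye-loaded with a no-wash calcium kit. Compound was pin-added after a 10 s baseline. Fluorescence was read kinetically at 1 cycle/s for 180 s, with calcium rises flagged as agonism.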
D1 PAM: human D1 dopamine receptor positive modulation | P21728 | HEK293 TREx D1 cells, calcium flux, dopamine EC20 potentiation | potentiation, % at 10 µM | 0.036% of 360,000 active | AID 504651; in the data active = potentiation above about 30%; also: 0% is about no effect
TRHR PAM: allosterically enhances the human TRH receptor. 0.66% of 360,000 active. P34981. enhancement, % at 2 µM. TRHR cells, fluo-8 calcium fluorescence, EC20 TRH enhancement. AID 493056; in the data active = enhancement above about 30%; also: 0% is about no effect
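TRHR-expressing cells loaded with fluo-8 calcium dye were read kinetically (ex 480/em 530) during compound addition, then stimulated with an EC20 of TRH (10 nM final). Enhancement of the Gq-mediated intracellular calcium response was scored.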
D1 antag: blocks dopamine activation of the human D1 receptor; activity change, negative = inhibition, % at 10 µM; 3.2% of 360,000 active; HEK293 TREx D1 cells, calcium flux, dopamine EC80; active compounds read low; P21728; in the data active = activity change below about -30%; also: % is scaled to controls: 0 for no effect and ±100 for the full control effect
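After overnight tetracycline induction at 30 C, force-coupled D1 HEK293 cells took up a no-wash calcium dye at room temperature. Compounds were added and monitored 180 s, and the response to EC80 dopamine was then recorded.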
* hit, by the source's call; nt = no result given. Sampled rows, rich in hits. Any-hit rate of the full collection: about 4%. Rule as the data show it, unless noted: active = activation above about 30%; inactive = the rest.

SMILES	Glioma ERSR ind	TRHR agonist	D1 ag	D1 PAM	TRHR PAM	D1 antag
CN1CCN(CCCN2c3ccccc3Sc3ccccc32)CC1	-3%	nt	nt	nt	nt	nt
O=C(Cc1ccccc1)Nn1c(O)c(/C=C2\C=Nc3ccccc32)sc1=S	-1%	29	99*	5	-1	17
CCc1sc(C(=O)N2CCCN(C)CC2)cc1Br	6%	0	2	-2	0	10
O=C1NC(c2cccc(Cl)c2)Oc2ccccc21 (configuration not stated)	-2%	0	0	-11	32*	-9
COc1ccc(NS(=O)(=O)c2cc(NC(=O)[C@@H](NC(N)=O)C(C)C)ccc2C)cc1	-5%	-1	2	2	-8	2
COc1ccccc1N1C(=O)C2C(C(=O)c3ccccc3)=NN(c3ccc(C)cc3)C2C1=O (configuration not stated)	-4%	31*	150*	1	-1	11
COc1ccccc1NC(=S)N(c1ccccc1)C(C)C	-3%	0	2	-3	-1	7
Cc1nc2cccnc2n1-c1cccc(C(=O)NCc2cccc(Cl)c2)c1	-2%	0	6	-3	-11	0
CCN(CC)CCN(C(=O)c1ccc2ncsc2c1)c1nc2cc3c(cc2s1)OCO3	-13%	0	1	-3	-2	-46*
Cc1nn(C2CCS(=O)(=O)C2)c2nc(C3CC3)cc(C(=O)Nc3cccc(C#N)c3)c12 (configuration not stated)	-1%	1	6	-6	0	-36*
CC(=O)NC(c1cc(Cl)c2cccnc2c1O)C(C)C (configuration not stated)	-2%	1	4	3	-6	-6
Cc1ccc(OCCCCn2cnc3ccccc32)cc1	6%	0	12	-3	11	-37*
Cc1nnc(SCC(=O)NC2CC2)s1	-3%	0	1	-1	-1	-48*
CN(C)CCCNC(=O)c1cc(C(=O)Cc2ccccc2)c[nH]1	1%	1	1	-5	34*	13
CCC(=O)N1CCc2cc(CNC(=O)c3cccc(N(C)C)c3)ccc21	-3%	-1	-1	-1	35*	-8
Cc1ccc(NC(=S)NCCSc2ccc(Cl)cc2)c(C)c1	-2%	-1	22	-6	8	-33*
Cc1c(N=Nc2c(-c3ccc([N+](=O)[O-])cc3)[nH]n(C(N)=S)c2=O)cccc1[N+](=O)[O-]	-7%	0	23	-6	-1	-28
CC(=O)Nc1cccc(C(=O)OCC(=O)NC2CCCCCCC2)c1	-2%	2	6	-5	24	-39*
CCN1CCN(c2c(S(=O)(=O)c3ccc(OC)cc3)cnc3cc(OC)c(OC)cc23)CC1	1%	0	0	-9	8	-40*
COc1ccc(C(CCN2CCOCC2)c2c(OC)cc(OC)c3c(-c4ccccc4)cc(=O)oc23)cc1 (configuration not stated)	2%	nt	nt	nt	nt	nt
O=C(Cc1ccccc1)Nc1nc(-c2cccs2)cs1	0%	1	4	-8	20	-31*
OCCN1CCN(CCOc2cccc(Cl)c2)CC1	-5%	0	4	-4	-4	-13
COc1ccc(C(=O)c2sc3nc(-c4ccccc4)ccc3c2N)cc1	0%	10	158*	-2	-20	-4
O=C(NCc1cccnc1)c1ccc(NS(=O)(=O)c2ccccc2)cc1	-1%	1	-1	0	3	9
O=C(Nc1nc(-c2ccc(Cl)cc2)cs1)C1=COCCO1	4%	0	4	-3	2	-14
SMILES	Glioma ERSR ind	TRHR agonist	D1 ag	D1 PAM	TRHR PAM	D1 antag
Cc1ccccc1CNC(=O)c1cc2ccccc2o1	4%	nt	nt	nt	nt	nt
Cc1csc(NC(=O)CSc2[nH]c(=O)ncc2C)n1	0%	0	27	-1	4	19
Cc1ccccc1OCC(O)CNC1CCC(NCC(O)COc2ccccc2C)CC1 (configuration not stated)	-14%	2	25	-6	10	-25
Cc1ccccc1CNC(=O)Cn1ncn2nc(-c3cccs3)cc2c1=O	-3%	-1	7	0	-5	-36*
Nc1c(/C=C2\C=Nc3ccccc32)c(=O)nc2sc(CC(=O)N3CCOCC3)nn12	-5%	2	1	-1	-2	3
COc1ccc(-c2ccc3c(c2)S(=O)(=O)c2cccc(C(=O)NC4CC4)c2C3=O)cc1OC	-3%	0	-2	-1	40*	nt
Cc1ccc(C(=O)NCCc2ccncc2)cc1	1%	0	-1	-1	-5	-36*
O=[N+]([O-])c1ccccc1OCCN1CCCC1	0%	0	5	-4	10	-38*
S=C(N/N=C/c1ccc(Cl)cc1)N1CCOCC1	-6%	0	1	-9	-9	-37*
CC(C)Cc1ccc(CN2CCC(n3nccc3NC(=O)C3CCCC3)CC2)cc1	-4%	1	20	7	-4	6
COc1ccccc1CNC(=O)c1ccc2c(c1)OCO2	0%	0	3	-1	-7	12
CC(=O)Nc1cccc(NC(=O)COc2ccc3c(c2)CCC3)c1	9%	0	18	-5	-12	-13
CC(=O)c1ccc(N2CCN(S(=O)(=O)c3ccc4c(c3)CC(=O)N4)CC2)cc1	-2%	-1	1	-4	5	15
OC1CC2CCC(C1)N2CCCN1c2ccccc2Sc2ccc(Cl)cc21 (configuration not stated)	-11%	nt	nt	nt	nt	nt
COc1ccc(CCNC(=O)CSc2nc(O)c(CCC(C)C)c(=O)[nH]2)cc1OC	-2%	0	0	-11	2	2
Cc1ccc(/C=N/NC(=S)N2CCOCC2)cc1	-6%	-1	3	-4	0	-14
Cc1ccc(C(=O)NC2CCCC2)s1	2%	0	2	-8	32*	-16
Nc1nc2c(ncn2[C@H]2C[C@H](O)[C@@H](CO)O2)c(=O)[nH]1	-2%	-1	1	-5	11	-30*
CSc1ccc(CN2CCN(C3CCCC3)C(CCO)C2)cc1 (configuration not stated)	6%	0	2	1	2	24
CC(=O)Nc1cccc(NC(=O)C(=O)NCCc2sc(-c3ccccc3)nc2C)c1	-3%	0	9	-6	-1	-40*

Bioassay records deposited in PubChem by National Center for Advancing Translational Sciences (NCATS).
